Screening results deposited in PubChem BioAssay by National Center for Advancing Translational Sciences (NCATS).
In the library only some 7.7% were active in any assay of this set; here they are far more common.
FBPA Giardia inh – inhibitors of Giardia lamblia fructose-1,6-bisphosphate aldolase; A8B2U2; purified Giardia FBPA; Potency, µM (highest dose often 59.6 µM), without a hit: top-dose activity, negative = inhibition, usual class: inhibitors; 0.71% of 290,000 active; further: potency means the concentration at half of the fitted maximal effect; nearly all actives have a fitted effect of over 55% in size
Target sequence (A8B2U2 whole entry, looked up): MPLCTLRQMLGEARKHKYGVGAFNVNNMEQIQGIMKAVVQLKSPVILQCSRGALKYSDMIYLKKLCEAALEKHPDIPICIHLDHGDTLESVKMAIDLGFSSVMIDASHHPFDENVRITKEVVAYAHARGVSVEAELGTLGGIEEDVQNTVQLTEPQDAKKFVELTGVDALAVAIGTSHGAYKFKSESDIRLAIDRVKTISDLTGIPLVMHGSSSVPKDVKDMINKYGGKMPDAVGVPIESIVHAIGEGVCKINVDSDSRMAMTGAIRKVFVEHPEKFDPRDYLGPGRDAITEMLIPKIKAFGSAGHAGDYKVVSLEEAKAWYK
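40 nM FBPA preincubated 10 min at RT with compound (up to 57.5 uM final), then substrate plus GAPDH/TPI/NAD/arsenate coupling and diaphorase/resazurin added. Fluorescence read after 20 min at RT, 525/598 nm.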
HCMV inh – inhibitors of human cytomegalovirus; activity change, negative = inhibition, % at 57.5 µM; HFF cells, HCMV-luciferase reporter, 72 h; active compounds read low; 4.5% of 410,000 active; in the data active means activity change below about -60%; inconclusive means no clear call, values can overlap the other calls; inactive means above about -39%
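Two compound doses tested in HFFs infected with HCMV-luciferase, MOI 1 PFU/cell, 72 h at 37C. Lysate luminescence read with OneGlo; data normalized against buffer-only and 10uM Salinomycin inhibitor controls.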
RE007 growth inh – less growth of the S. pombe RE007 Vpr strain | 0.21% of 360,000 active | S. pombe RE007 Vpr strain, BacTiter-Glo ATP luminescence, 24 h | Potency, µM (top dose mostly 92.2 µM), without a hit: at the highest dose activity change, negative = less growth, actives largely listed as inhibitors; active means well fitted falling curve with a large enough effect; inconclusive means small, poorly fitted or top-dose-only effect; inactive means no such curve, though single readings can be large or run the other way; further: potency means the concentration at half of the fitted maximal effect; nearly all actives have a fitted effect of over 50% in size
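Fission yeast RE007 carrying one integrated HIV-1 vpr copy, seeded at OD 0.01 in PMG+AL medium with 23 nL pinned compound. Grown 24 h at 30 degrees; viability read by BacTiter-Glo luminescence after 5 min.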
FMDV antiviral – foot and mouth disease virus antiviral activity; FMDV antiviral cell-based qHTS; Potency, µM (top dose mostly 57.9 µM), for inactives: top-dose activity change, negative = inhibition, hits mostly inhibitors; 1.2% of 410,000 active; AID 1159524; calls by dose curve; tested in HEK293T cells; further: read-out not given here; potency means the concentration at half of the fitted maximal effect; nearly all actives have a fitted effect of over 45% in size
Sm TGR block – blocks Schistosoma mansoni thioredoxin glutathione reductase. Q962Y6. purified TGR, DTNB reduction, TNB absorbance 405 nm. Potency, µM (series often up to 114 µM), for inactives: top-dose activity change, negative = inhibition, hits mostly inhibitors. 3% of 360,000 active; further: potency means the concentration at half of the fitted maximal effect; nearly all actives have a fitted effect of over 60% in size
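Kinetic colorimetric format: TGR-catalysed, NADPH-driven DTNB reduction monitored via TNB absorbance. Enzyme dispensed at 20 nM; compound exposure 15 min at room temperature before reaction start.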
TbPYK inhibitor – inhibitors of Trypanosoma brucei pyruvate kinase; Q57TT1; TbPYK enzyme, Kinase-Glo Plus ATP luminescence, 45 min; Potency, µM (top dose mostly 76.8 µM), without a hit: at the highest dose activity, negative = inhibition, most hits filed as inhibitors; 0.12% of 410,000 active; AID 624173; further: potency means the concentration at half of the fitted maximal effect; nearly all actives have a fitted effect of over 50% in size
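Activity of T. brucei pyruvate kinase was followed by Kinase-Glo Plus luminescence after the enzyme reacted 45 min at room temperature with 130 uM ADP (final) and substrate. Test compounds were added before ADP at multiple concentrations.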
Active calls of the source: *; ? = inconclusive; / = no result shown; [ ] = another dose, or the depositor's remark. Unless noted, the call rests on the fitted dose curve; in most records, active means well fitted curve in the direction sought with a large enough effect; inconclusive means small, poorly fitted or top-dose-only effect, or another doubt; inactive means no such curve, though single readings can be large; an effect the other way counts as inactive or inconclusive. On the % scale 0 is the no-effect control and ±100 the full control effect.

SMILES	FBPA Giardia inh	HCMV inh	RE007 growth inh	FMDV antiviral	Sm TGR block	TbPYK inhibitor
O=C(CCn1c(=O)oc2ccccc21)N1CCC2(CC1)OCCO2	0%	4	0%	7%	5%	16µM*
CCOC(=O)c1noc2nc(C)n(CC(=O)NC(C)CC)c(=O)c12 (stereo not given)	/	23	/	-24%	-14%	4%
Cc1ccc(OCC(=O)Nc2ccc3nc(SCCOc4ccccc4)sc3c2)cc1	/	-30	/	-15%	3%	1%
CS(=O)(=O)OCCCNCCCOS(C)(=O)=O	/	/	/	/	/	-11%
FC(F)Sc1ccc(NC(=S)NC2CCCCC2)cc1	-4%	7	-18%	44%	-4%	-7%
COc1cc(OC)c(OC)cc1CCC(C)NCCC(c1ccccc1)c1ccccc1 (stereo not given)	-4%	-60*	/	-14%	-17%	3%
N#Cc1nc(-c2ccccc2)oc1NCC1CCCO1 (stereo not given)	-1%	-11	-20%	10%	-8%	-7%
CCc1ccc(/C=C/C(=O)c2cc(Br)ccc(=O)c2O)cc1	?	-106*	-28%	-16%	0%	-12%
COC(=O)c1ccccc1NC(=O)Cn1cnc2c1c(=O)n(C)c(=O)n2C	/	19	-13%	?	/	4%
Cc1cc(C(=O)N/N=C/c2ccc([N+](=O)[O-])cc2)c2ccccc2n1	7%	-1	-16%	4%	20%	2%
C=CC[n+]1ccc(/C=C2\C=Cc3cc(C)ccc3N2CC)c2ccccc21	?	/	32µM*	35µM*	15%	-34%
CC(N)Cc1c[nH]c2ccc(O)cc12 (stereo not given)	4µM*	-6	-10%	-17%	/	-2%
CCCCCCCC#Cc1ccccc1/C=N/S(=O)c1ccc(C)cc1 (stereo not given)	-1%[12.9 µM]	/	?	12%	?	20µM*
O=C(CCCC(=O)N/N=C\c1ccccn1)N/N=C\c1ccccn1	-2%	-32	10%	-19%	-2%	-11%
COc1cc(CN(C)Cc2ccccc2)cc(OC)c1O	?	16	-1%	-12%	11µM*	-1%
O=C(NCC1(N2CCOCC2)CCCCC1)c1cnn(-c2nccc(-c3cccs3)n2)c1C1CC1	/	/	/	-16%	/	/
Cn1ccc2c(/C=C/c3ccc(F)cc3)cc3c(c21)C1CCC3C1 (stereo not given)	/	-67*	1%	-11%	/	-7%
Oc1cccc(Nc2c3ccccc3nc3ccccc23)c1	-17%	-100*	/	?	-30%	0%
CCOC(=O)c1cccn1C1C(=O)N(Cc2ccc(C(F)(F)F)cc2)c2ccc(OC(F)(F)F)cc21 (stereo not given)	/	-13	/	/	/	/
Cc1nnc(SCc2nnc(-c3cccs3)o2)n1Cc1ccccc1	14%	-7	-9%	-10%	1%	1%
CCC(Cc1ccccc1)NC(=O)Cn1ncc2c3ccccc3n(Cc3ccccc3)c2c1=O (stereo not given)	/	-99*	/	0%	1%	-1%
COc1ccc(-c2n[nH]c(=S)n2C2CCCCC2)cc1	11%	-14	18%	?	89µM*	?
